Drawing on the supplement of paper PMC8253809, this text covers growth inhibition for 39 compounds.

The structures appear in SMILES notation. Several values for one entry are separate records, joined by “and”; a condition that tells them apart may be missing. Equal entries are not always repeated.

One assay concerns HGGX39 (paediatric high-grade glioma line). Kind of assay: growth inhibition (% activity, log2 RLU normalised to DMSO / staurosporine); higher = more growth inhibition. The following applies: 33 µM. The method, boiled down: (§1)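 Approved drugs were tested in triplicate at a single final concentration of about 33 μM for 7 days at 37 °C, 5% CO2, on pHGG cell lines and H9-derived neural stem cells. Readout was CellTiter-Glo luminescence, log2-transformed and scaled per plate to % activity between solvent and positive control wells. The median over replicates gives the growth-inhibition value.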
For `NC[C@H]1O[C@H](O[C@H]2[C@H](O)[C@@H](O[C@H]3O[C@H](CO)[C@@H](O)[C@H](N)[C@H]3O)[C@H](N)C[C@@H]2N)[C@H](N)C[C@@H]1O`, the growth inhibition was -1.03%.

As to `CN[C@@H]1[C@H](O[C@H]2[C@H](O[C@H]3[C@H](O)[C@@H](O)[C@H](N=C(N)N)[C@@H](O)[C@@H]3N=C(N)N)O[C@@H](C)[C@]2(O)C=O)O[C@@H](CO)[C@H](O)[C@H]1O`, the growth inhibition was found to be 0.505%.

For `CN1C[C@@H]2C[C@H]1CN2c1cc2c(cc1F)c(=O)c(C(=O)O)cn2C1CC1`, the growth inhibition was 6.03%.

As for `O=C1C(=O)c2ccccc2C(O)=C1C1CCC(c2ccc(Cl)cc2)CC1` (stereo not drawn), the growth inhibition was 1.71%.

Regarding `CCN(CC)C(=O)/C(C#N)=C/c1cc(O)c(O)c([N+](=O)[O-])c1`, the growth inhibition worked out at 0.054%.

Take `CCOC(=O)C1=C(C)NC(C)=C(C(=O)OC)C1c1cccc(Cl)c1Cl` (stereo not drawn): the growth inhibition amounted to 6.84%.

`CCCCCCCCCC(=O)N[C@@H](Cc1c[nH]c2ccccc12)C(=O)N[C@@H](CC(N)=O)C(=O)N[C@@H](CC(=O)O)C(=O)N[C@@H]1C(=O)NCC(=O)N[C@@H](CCCN)C(=O)N[C@@H](CC(=O)O)C(=O)N[C@H](C)C(=O)N[C@@H](CC(=O)O)C(=O)NCC(=O)N[C@H](CO)C(=O)N[C@@H]([C@H](C)CC(=O)O)C(=O)N[C@@H](CC(=O)c2ccccc2N)C(=O)O[C@@H]1C`: the growth inhibition is -1.25%.

In the case of `CC(=O)Oc1cc2c(s1)CCN(C(C(=O)C1CC1)c1ccccc1F)C2` (stereo not drawn), the growth inhibition was 0.291%.

Turning to `Cc1[nH]c(=O)c(C#N)cc1-c1ccncc1`, the growth inhibition stood at 3.34%.

With `CC[N+](CC)(CC)CCOc1cccc(OCC[N+](CC)(CC)CC)c1OCC[N+](CC)(CC)CC`, the growth inhibition was found to be 2.47%.

Regarding `CN1CCN2c3ccccc3Cc3ccccc3C2C1` (stereo not drawn), the growth inhibition amounted to 2.14%.

As for `Cc1cn([C@@H]2C[C@@H](O)[C@H](CO)O2)c(=O)[nH]c1=O`, the growth inhibition was -0.771%.

On to `Nc1ccc(C(=O)NCC(=O)O)cc1`, for which the growth inhibition amounted to 1.62%.

Consider `CNC(=C[N+](=O)[O-])NCCSCc1ccc(CN(C)C)o1`, for which the growth inhibition is 4.25%.

`COC1C(O)CC(=O)OC(C)CC=CC=CC(OC2CCC(N(C)C)C(C)O2)C(C)CC(CC=O)C1OC1OC(C)C(OC2CC(C)(O)C(O)C(C)O2)C(N(C)C)C1O` (stereo not drawn): the growth inhibition came to 1.26%.

In the case of `Cc1c(Cl)cccc1Nc1ccccc1C(=O)O`, the growth inhibition turned out to be 4.47%.

In the case of `CC(=O)OCC(=O)[C@@]12OC(C)(C)O[C@@H]1C[C@H]1[C@@H]3C[C@H](F)C4=CC(=O)C=C[C@]4(C)[C@@]3(F)[C@@H](O)C[C@@]12C`, the growth inhibition was 2.3%.

Regarding `O=C1N=C(O)NC1(c1ccccc1)c1ccccc1`, the growth inhibition was 1.57% and 1.18%.

`CC[C@H](C)C(=O)O[C@H]1C[C@H](O)C=C2C=C[C@H](C)[C@H](CC[C@@H](O)C[C@@H](O)CC(=O)O)[C@H]21`: the growth inhibition amounted to 8.71%.

As for `C=C[C@]1(C)C[C@@H](OC(=O)CSC(C)(C)CNC(=O)[C@H](N)C(C)C)[C@]2(C)[C@H](C)CC[C@]3(CCC(=O)[C@H]32)[C@@H](C)[C@@H]1O`, the growth inhibition is 20.9%.

`N=C(N)c1ccc2cc(OC(=O)c3ccc(N=C(N)N)cc3)ccc2c1`: the growth inhibition is -0.167%.

Turning to `CCC(=O)NCC[C@@H]1CCc2ccc3c(c21)CCO3`, the growth inhibition worked out at 1.29%.

Take `OCC(O)CN1CCN(c2ccccc2)CC1` (stereo not drawn): the growth inhibition is -1.17%.

Consider `CNC(=O)c1cc(Oc2ccc(NC(=O)Nc3ccc(Cl)c(C(F)(F)F)c3)c(F)c2)ccn1`, for which the growth inhibition was 5.15%.

Turning to `CCn1cc(C(=O)O)c(=O)c2cnc(N3CCCC3)nc21`, the growth inhibition is -1.43%.

As to `Cc1c(-c2ccc(O)cc2)n(Cc2ccc(OCCN3CCCCCC3)cc2)c2ccc(O)cc12`, the growth inhibition turned out to be 8.64%.

Turning to `Nc1nc2n[nH]nc2c(=O)[nH]1`, the growth inhibition came to 17.5%.

As to `CCC(C)C1OC2(CCC1C)CC1CC(CC=C(C)C(OC3CC(OC)C(OC4CC(OC)C(O)C(C)O4)C(C)O3)C(C)C=CC=C3COC4C(O)C(C)=CC(C(=O)O1)C34O)O2` (stereo not drawn), the growth inhibition stood at 3.17%.

Consider `O=C([O-])[C@H](O)[C@@H](O)[C@H](O)[C@H](O)CO.[Na+]`, for which the growth inhibition worked out at 1.7%.

For the compound `CC(C(=O)O)c1ccc(C(=O)c2cccs2)cc1` (stereo not drawn), the growth inhibition is -0.848%.

As to `COc1c2occc2cc2ccc(=O)oc12`, the growth inhibition was -2.13%.

`C[C@@H]1CN(c2c(F)c(N)c3c(=O)c(C(=O)O)cn(C4CC4)c3c2F)C[C@H](C)N1`: the growth inhibition was found to be 1.49%.

Regarding `Cc1cc(=O)n(-c2ccccc2)n1C`, the growth inhibition was -0.272%.

For the compound `NCCCCCC(=O)O`, the growth inhibition worked out at 2.5%.

In the case of `Nc1nc2[nH]cc(CCc3ccc(C(=O)N[C@@H](CCC(=O)O)C(=O)O)cc3)c2c(=O)[nH]1`, the growth inhibition was -0.372%.

As to `Cc1onc(-c2ccccc2)c1C(=O)N[C@@H]1C(=O)N2[C@@H]1SC(C)(C)[C@@H]2C(=O)O`, the growth inhibition was -0.815%.

Regarding `Nc1cccc2c1CN(C1CCC(=O)NC1=O)C2=O` (stereo not drawn), the growth inhibition stood at 4.65%.

In the case of `COc1ccccc1N1CCN(CC(O)COc2cccc3ccccc23)CC1` (stereo not drawn), the growth inhibition was found to be 2.32%.

With `CC1CNc2c(cccc2S(=O)(=O)N[C@@H](CCCNC(=N)N)C(=O)N2CC[C@@H](C)C[C@@H]2C(=O)O)C1` (stereo partly drawn), the growth inhibition was -0.0474%.

Another assay has as its system HGGX6 (H3.3 G34R paediatric high-grade glioma line). Described as above. The following applies: 33 µM. Put shortly:
as §1
Consider `NC[C@H]1O[C@H](O[C@H]2[C@H](O)[C@@H](O[C@H]3O[C@H](CO)[C@@H](O)[C@H](N)[C@H]3O)[C@H](N)C[C@@H]2N)[C@H](N)C[C@@H]1O`, for which the growth inhibition came out at 1.31%.

With `CN[C@@H]1[C@H](O[C@H]2[C@H](O[C@H]3[C@H](O)[C@@H](O)[C@H](N=C(N)N)[C@@H](O)[C@@H]3N=C(N)N)O[C@@H](C)[C@]2(O)C=O)O[C@@H](CO)[C@H](O)[C@H]1O`, the growth inhibition is -0.72%.

Take `CN1C[C@@H]2C[C@H]1CN2c1cc2c(cc1F)c(=O)c(C(=O)O)cn2C1CC1`: the growth inhibition was 1.06%.

As for `O=C1C(=O)c2ccccc2C(O)=C1C1CCC(c2ccc(Cl)cc2)CC1` (stereo not drawn), the growth inhibition came out at 0.641%.

As to `CCN(CC)C(=O)/C(C#N)=C/c1cc(O)c(O)c([N+](=O)[O-])c1`, the growth inhibition is -0.625%.

As to `CCOC(=O)C1=C(C)NC(C)=C(C(=O)OC)C1c1cccc(Cl)c1Cl` (stereo not drawn), the growth inhibition is -1.45%.

Regarding `CCCCCCCCCC(=O)N[C@@H](Cc1c[nH]c2ccccc12)C(=O)N[C@@H](CC(N)=O)C(=O)N[C@@H](CC(=O)O)C(=O)N[C@@H]1C(=O)NCC(=O)N[C@@H](CCCN)C(=O)N[C@@H](CC(=O)O)C(=O)N[C@H](C)C(=O)N[C@@H](CC(=O)O)C(=O)NCC(=O)N[C@H](CO)C(=O)N[C@@H]([C@H](C)CC(=O)O)C(=O)N[C@@H](CC(=O)c2ccccc2N)C(=O)O[C@@H]1C`, the growth inhibition is -2.93%.

As to `CC(=O)Oc1cc2c(s1)CCN(C(C(=O)C1CC1)c1ccccc1F)C2` (stereo not drawn), the growth inhibition is -2.02%.

Regarding `Cc1[nH]c(=O)c(C#N)cc1-c1ccncc1`, the growth inhibition is -0.118%.

For the compound `CC[N+](CC)(CC)CCOc1cccc(OCC[N+](CC)(CC)CC)c1OCC[N+](CC)(CC)CC`, the growth inhibition amounted to 0.26%.

For the compound `CN1CCN2c3ccccc3Cc3ccccc3C2C1` (stereo not drawn), the growth inhibition was -2.26%.

For the compound `Cc1cn([C@@H]2C[C@@H](O)[C@H](CO)O2)c(=O)[nH]c1=O`, the growth inhibition was -3.82%.

In the case of `Nc1ccc(C(=O)NCC(=O)O)cc1`, the growth inhibition is 2.81%.

As for `CNC(=C[N+](=O)[O-])NCCSCc1ccc(CN(C)C)o1`, the growth inhibition is 0.922%.

Turning to `COC1C(O)CC(=O)OC(C)CC=CC=CC(OC2CCC(N(C)C)C(C)O2)C(C)CC(CC=O)C1OC1OC(C)C(OC2CC(C)(O)C(O)C(C)O2)C(N(C)C)C1O` (stereo not drawn), the growth inhibition was determined as 1.89%.

For the compound `Cc1c(Cl)cccc1Nc1ccccc1C(=O)O`, the growth inhibition is 2.44%.

On to `CC(=O)OCC(=O)[C@@]12OC(C)(C)O[C@@H]1C[C@H]1[C@@H]3C[C@H](F)C4=CC(=O)C=C[C@]4(C)[C@@]3(F)[C@@H](O)C[C@@]12C`, for which the growth inhibition was -0.607%.

In the case of `O=C1N=C(O)NC1(c1ccccc1)c1ccccc1`, the growth inhibition was 2.58% and 1.56%.

In the case of `CC[C@H](C)C(=O)O[C@H]1C[C@H](O)C=C2C=C[C@H](C)[C@H](CC[C@@H](O)C[C@@H](O)CC(=O)O)[C@H]21`, the growth inhibition was found to be 5.23%.

As to `C=C[C@]1(C)C[C@@H](OC(=O)CSC(C)(C)CNC(=O)[C@H](N)C(C)C)[C@]2(C)[C@H](C)CC[C@]3(CCC(=O)[C@H]32)[C@@H](C)[C@@H]1O`, the growth inhibition was determined as 4.36%.

As to `N=C(N)c1ccc2cc(OC(=O)c3ccc(N=C(N)N)cc3)ccc2c1`, the growth inhibition stood at 1.06%.

For `CCC(=O)NCC[C@@H]1CCc2ccc3c(c21)CCO3`, the growth inhibition is -0.174%.

Take `OCC(O)CN1CCN(c2ccccc2)CC1` (stereo not drawn): the growth inhibition is -1.7%.

Turning to `CNC(=O)c1cc(Oc2ccc(NC(=O)Nc3ccc(Cl)c(C(F)(F)F)c3)c(F)c2)ccn1`, the growth inhibition was 5.99%.

For the compound `CCn1cc(C(=O)O)c(=O)c2cnc(N3CCCC3)nc21`, the growth inhibition worked out at 0.0128%.

In the case of `Cc1c(-c2ccc(O)cc2)n(Cc2ccc(OCCN3CCCCCC3)cc2)c2ccc(O)cc12`, the growth inhibition is 16.4%.

On to `Nc1nc2n[nH]nc2c(=O)[nH]1`, for which the growth inhibition was 13.7%.

Take `CCC(C)C1OC2(CCC1C)CC1CC(CC=C(C)C(OC3CC(OC)C(OC4CC(OC)C(O)C(C)O4)C(C)O3)C(C)C=CC=C3COC4C(O)C(C)=CC(C(=O)O1)C34O)O2` (stereo not drawn): the growth inhibition is 15.6%.

Take `O=C([O-])[C@H](O)[C@@H](O)[C@H](O)[C@H](O)CO.[Na+]`: the growth inhibition came out at 0.0619%.

For `CC(C(=O)O)c1ccc(C(=O)c2cccs2)cc1` (stereo not drawn), the growth inhibition was determined as 1.96%.

On to `COc1c2occc2cc2ccc(=O)oc12`, for which the growth inhibition was -2.24%.

Consider `C[C@@H]1CN(c2c(F)c(N)c3c(=O)c(C(=O)O)cn(C4CC4)c3c2F)C[C@H](C)N1`, for which the growth inhibition was -2.08%.

Consider `Cc1cc(=O)n(-c2ccccc2)n1C`, for which the growth inhibition is -0.826%.

`NCCCCCC(=O)O`: the growth inhibition turned out to be 4.7%.

For `Nc1nc2[nH]cc(CCc3ccc(C(=O)N[C@@H](CCC(=O)O)C(=O)O)cc3)c2c(=O)[nH]1`, the growth inhibition is -2.22%.

Turning to `Cc1onc(-c2ccccc2)c1C(=O)N[C@@H]1C(=O)N2[C@@H]1SC(C)(C)[C@@H]2C(=O)O`, the growth inhibition was determined as 0.0702%.

For the compound `Nc1cccc2c1CN(C1CCC(=O)NC1=O)C2=O` (stereo not drawn), the growth inhibition stood at 4.94%.

For `COc1ccccc1N1CCN(CC(O)COc2cccc3ccccc23)CC1` (stereo not drawn), the growth inhibition is 1.78%.

In the case of `CC1CNc2c(cccc2S(=O)(=O)N[C@@H](CCCNC(=N)N)C(=O)N2CC[C@@H](C)C[C@@H]2C(=O)O)C1` (stereo partly drawn), the growth inhibition was -1.28%.
